# Measurements published in PubChem BioAssay AID463173 (ICCB-Longwood Screening Facility, Harvard Medical School, 2010).
# Out of some 52,000 compounds screened, about 4,300 (8.3%) were called active. Rule as the data show it: active = survival mostly below about 52% (no sharp cut-off); inactive = mostly above about 56%. Shown is part of a subset that was picked to be rich in actives.
# System: DeltatarO mutant
# Assay: growth inhibition of S. aureus wild type versus tarO mutant, primary screen, teichoic acid synthesis inhibitors, RN4220, OD600 (AID 463173)
# Settings: OD600, 18 h, active compounds read low, screened at 18.75 µg/mL (by protocol)
row,Structure (SMILES),survival
1,O=C(COc1ccccc1)Nc1ccccc1OCc1cc(=O)n2ccccc2n1,78% (inactive)
2,Cc1cccc2c1-c1sc(C(=O)N(C)c3cccc(Cl)c3)cc1CO2,0% (active)
3,O=C(NC1CCCC1)C(c1ccncc1)N(CCCN1CCOCC1)C(=O)c1ccc(-c2ccccc2)[nH]1 (configuration not stated),76% (inactive)
4,CCOC(=O)c1ccc(NC(=O)C2=C(C)C(=O)OC23CCCCCC3)cc1,81% (inactive)
5,O=C(Cn1nnc2sc3c(c2c1=O)CCCC3)Nc1ccc(F)c(Cl)c1,36% (active)
6,CCn1cc(C(=O)N2CCN(c3ccc(OC)cc3)CC2)c(=O)c2cc(S(=O)(=O)N(C)C3CCCCC3)ccc21,122% (inactive)
7,CCN(CCCNC(=O)c1cc2c(=O)n(CC)c3ccccc3c2s1)Cc1ccccc1,101% (inactive)
8,CCOC(=O)c1cc2c(ccn2-c2ccc(F)cc2)n1CC(=O)c1ccc2c(c1)OCCO2,100% (inactive)
9,CCOC(=O)c1cc(OC(=O)c2ccc(OC)cc2)n(-c2ccccc2)n1,59% (active)
10,CC(C)CCOc1ccc(Cn2c(=O)sc3ccccc32)cc1,0% (active)
11,COc1ccc(CNC(=O)c2cc(-c3cccc(Cl)c3)on2)cc1,49% (inactive)
12,COc1ccc(CCNS(=O)(=O)c2ccc(N3CCCCS3(=O)=O)cc2)cc1,79% (inactive)
13,CC(C)(C)NC(=O)c1oc2ccccc2c1NC(=O)c1ccc(F)cc1,71% (inactive)
14,COc1ccc(N2CCN(C(=O)Cn3nc(Cc4cccnc4)c4ccccc4c3=O)CC2)cc1,108% (inactive)
15,COc1ccccc1N1CCN(c2nc3c(S(=O)(=O)c4ccc(C)c(C)c4)nnn3c3ccc(Cl)cc23)CC1,81% (inactive)
16,Cc1oc(-c2ccc(C(=O)Nc3ccccc3F)cc2)nc1COc1ccccc1,94% (inactive)
17,CCCCOc1ccc(C(=O)Nc2onc3c2CCCC3)cc1,49% (active)
18,CCOC(=O)c1c(NC(=O)COc2cccc(C)c2C)sc2c1CCCCC2,64% (inactive)
19,CCN(CC)S(=O)(=O)c1nnc(NC(=O)COc2ccccc2)s1,100% (inactive)
20,Cc1ccc(NS(=O)(=O)c2ccc3nc(-c4ccccc4)[nH]c3c2)c(Cl)c1,76% (inactive)
21,CCOc1ccccc1CNC(=O)Cn1nc(N2CCN(c3ccccc3)CC2)ccc1=O,84% (inactive)
22,Cc1ccc(CN(C(=O)COc2ccc(Br)cc2)c2ccccn2)o1,62% (inactive)
23,COc1ccc(C(C)C)cc1S(=O)(=O)NCCc1c(C)[nH]c2ccc(C)cc12,84% (inactive)

row,Structure (SMILES),survival
1,COc1cc(C(=O)Nc2sc3c(c2C(N)=O)CCC(C)C3)cc(OC)c1OC (configuration not stated),53% (inactive)
2,CC(=O)Nc1nonc1-c1nnc(SCc2ccc(F)cc2)n1C,44% (inactive)
3,COc1cccc(N2CC(NC(=O)c3ccc(S(=O)(=O)N4CCCCC4)cc3)CC2=O)c1 (configuration not stated),92% (inactive)
4,COc1ccc(-c2nc3ccccc3o2)cc1NC(=O)c1cccc2c(Cl)cccc12,52% (inactive)
5,Cc1nnc2c(N3CCN(c4ccccc4)CC3)nc3ccc(C(=O)c4ccccc4)cc3n12,80% (inactive)
6,CCN(CC)c1cc(C)c2cc(NC(=O)c3cccc(OC)c3OC)ccc2n1,95% (inactive)
7,O=C1N(CN2CCCCC2)c2ccccc2C12OCCCCO2,94% (inactive)
8,Cc1cccc2cc(CN(CCO)S(=O)(=O)c3ccc(Cl)cc3)c(=O)[nH]c12,82% (inactive)
9,Cc1ccc(C(=O)N2CCC(C)CC2)cc1NC(=O)c1nsc2ccccc12,96% (inactive)
10,COc1cc(NC(=O)CCc2nc3cccnc3n2Cc2cccs2)cc(OC)c1OC,78% (inactive)
11,Cc1cccc(C)c1NC(=O)c1nc(S(C)(=O)=O)ncc1N(Cc1ccc(F)cc1)Cc1ccco1,46% (inactive)
12,COc1ccc2c(CNCc3cccs3)c(C(=O)O)n(Cc3cccc(F)c3)c2c1,72% (inactive)
13,CCOc1ccc(NC(=O)c2cc3cc4ccc(C)cc4nc3o2)cc1,83% (inactive)
14,COc1ccc(C(=O)NCCc2nc3ccccc3[nH]2)cc1,127% (inactive)
15,CCN(c1ccccc1)S(=O)(=O)c1nnc(NC(=O)C(C)(C)C)s1,49% (inactive)
16,Cc1ccc(-n2ncc(C(=O)NC3CCCC3)c2C2CCN(C(=O)OC(C)(C)C)CC2)c(C)c1,70% (inactive)
17,CCn1c(=O)cc(OCC(=O)Nc2cc(OC)c(OC)c(OC)c2)c2ccccc21,47% (inactive)
18,O=S1(=O)C=C(Sc2nc3ccccc3s2)c2ccccc21,4% (active)
19,Cc1cc(C)cc(OC(C)C(=O)Nc2c(C(=O)c3ccccc3)oc3ccccc23)c1 (configuration not stated),17% (active)
20,CCN1C(=O)C(O)(c2c(C)[nH]c3ccccc23)c2ccccc21 (configuration not stated),54% (inactive)
21,CCOC(=O)CSc1nc(-c2ccc(OCC)cc2)cc(C(F)(F)F)c1C#N,67% (inactive)
22,Cc1cc(Cl)ccc1OCC(=O)N1CCC(c2nc3ccccc3o2)CC1,54% (inactive)
23,Cc1ccc(-c2cnc(NC(=O)CCC(=O)N3CCCCC3)n2C)cc1,91% (inactive)

row,Structure (SMILES),survival
1,Cc1ccc(-n2nnnc2CNC(=O)c2ccccc2)cc1C,144% (inactive)
2,CC(C)CN(CC(C)C)CC(O)Cn1cc(/C=C/C(=O)c2ccccc2)c2ccccc21 (configuration not stated),38% (active)
3,CCOc1cccc(CNc2ccc(O)cc2)c1OCc1ccccc1Cl,68% (inactive)
4,COc1ccccc1Cn1cc(C(=O)c2ccc(Cl)cc2)c(=O)c2cc3c(cc21)OCCO3,83% (inactive)
5,Cc1ccc(NC(=O)Cn2c(CCC(=O)O)ccc2-c2cccs2)cc1,56% (inactive)
6,COc1ccc(-c2nn(C)c3sc(C(=O)N4CCN(c5cccc(C)c5C)CC4)cc23)cc1OC,75% (inactive)
7,COc1ccc(CN(C)c2ccc(-c3nc(-c4ccc(OC)c(OC)c4)no3)cc2[N+](=O)[O-])cc1,62% (inactive)
8,CCOC(=O)c1c(NC(=O)/C=C/c2ccc(OCC)cc2)sc2c1CCCC2,36% (active)
9,COc1ccc(N2CCN(C(=O)Nc3ccc(Cl)cc3)CC2)cc1,168% (inactive)
10,Fc1ccccc1Nc1c2c(nc3ccccc13)CCC2,95% (inactive)
11,CCCCNc1nc2c(-c3cccc(Br)c3)nnn2c2ccccc12,101% (inactive)
12,Nc1nnc(CSCc2ccccc2)s1,109% (inactive)
13,CN(C)c1oc(-c2ccc(COc3ccccc3)o2)nc1C#N,39% (active)
14,CCN(CCCNC(=O)c1cc2cc3ccc(OC)cc3nc2s1)c1cccc(C)c1,83% (inactive)
15,COc1cc(Cl)c(S(=O)(=O)NCCc2c(C)[nH]c3c(C)cccc23)cc1Cl,57% (inactive)
16,CCn1cc(S(=O)(=O)c2cccc(C)c2)c(=O)c2cc(F)c(N3CCCC(C)C3)cc21 (configuration not stated),84% (inactive)
17,COc1ccc(OCCn2c(C(C)Oc3ccccc3)nc3ccccc32)cc1 (configuration not stated),48% (active)
18,Cc1c(-c2nc(-c3ccccc3F)no2)nnn1-c1cc(F)ccc1F,84% (inactive)
19,COc1cc(OC)c(NC(=O)CN2C(=O)CCn3nc(-c4cccn4C)cc32)cc1Cl,90% (inactive)
20,COc1ccc(-c2[nH]c(-c3ccc(F)cc3)nc2SCC(=O)Nc2ccc(OC)c(OC)c2)cc1,53% (inactive)
21,CCN(c1cccc(C)c1)S(=O)(=O)c1nnc(NC(=O)c2ccccc2Cl)s1,17% (active)
22,Cc1ccc(C)c(NC(=O)c2ccc(CN3CC(=O)N4CCCCC4C3=O)cc2)c1 (configuration not stated),54% (inactive)
23,CC(C)Oc1ccc(C(=O)N2CCC(c3nc4ccccc4s3)CC2)cc1,49% (inactive)

row,Structure (SMILES),survival
1,O=C(Cn1c(-c2cccs2)cc2cc(F)ccc21)N1CCN(c2ccccc2)CC1,71% (inactive)
2,COc1ccccc1CNC(=O)C1CCCN(S(=O)(=O)c2ccc3c(c2)CCCN3C(C)=O)C1 (configuration not stated),52% (active)
3,CCc1ccccc1NC(=O)C1CCN(S(=O)(=O)c2ccccc2)CC1,56% (inactive)
4,CCOC(=O)c1c(NC(=O)COc2cc(C)ccc2C(C)C)sc(C)c1C,63% (inactive)
5,COC(=O)c1cccc(NC(=O)c2nsc3ccccc23)c1,-1% (active)
6,Cc1ccc(S(=O)(=O)Nc2nc(C)c(NC(=O)NC3C=NN=C3)s2)cc1,90% (inactive)
7,O=C(Nc1ccc(O)c(-c2nc3ccccc3o2)c1)c1cccs1,75% (inactive)
8,COc1ccc(OC)c(Nc2nc3ccccc3nc2-n2nc(C)cc2C)c1,16% (active)
9,CCN(CC)c1cc(C)c2cc(NC(=O)c3cccc(OC)c3)ccc2n1,40% (inactive)
10,CCOC(=O)c1cnc(N2CCN(c3ccc(OC)cc3)CC2)c2ccccc12,97% (inactive)
11,Cc1ccccc1CSc1cn(CC(=O)N2CCCCC2)c2ccccc12,71% (active)
12,Cc1cccc(-c2nc3scc(CCNS(=O)(=O)c4ccc5c(c4)OCCO5)n3n2)c1,85% (inactive)
13,c1ccc(CNc2nc3c(-c4ccccc4)nnn3c3ccccc23)cc1,75% (inactive)
14,COc1ccc(NC(=O)c2c(NCc3cccc(F)c3)sc3c2CCCC3)c(OC)c1,69% (inactive)
15,Cc1ccc(C)c(S(=O)(=O)c2cnc(SCC(=O)Nc3ccc(F)cc3F)[nH]c2=O)c1,43% (active)
16,CC(Nc1ncnc2c1cnn2-c1cccc(Cl)c1)c1ccccc1 (configuration not stated),124% (inactive)
17,COc1ccc2oc(-c3ccc(C)c(NC(=O)Cc4ccc(Cl)cc4)c3)nc2c1,151% (inactive)
18,CCn1c(C(=O)N2CCC(C(=O)N3CCN(c4cc(C)ccc4C)CC3)CC2)cc2sccc21,51% (inactive)
19,COc1ccc(CN(C(=O)c2ccc(OCC(C)C)cc2)C2CCS(=O)(=O)C2)cc1 (configuration not stated),93% (inactive)
20,N#Cc1c(Nc2ccccc2)sc(C(=O)c2cccs2)c1N,75% (inactive)
21,Cc1cc2oc(C(=O)Nc3sc4c(c3C(=O)NCc3ccccc3)CCCC4)cc(=O)c2cc1C,39% (active)
22,Cc1ccc(C(=O)Nc2cccc(C(=O)OCc3cc(=O)n4nc(C5CC5)sc4n3)c2)cc1,81% (inactive)
23,Cc1ccc(CCNC(=O)c2ccc(Nc3nc4ccccc4n4nnnc34)cc2)cc1,72% (inactive)
